Assay results from PubChem BioAssay (Tox21).
Records with an inconclusive call do not appear. The source made the active and inactive calls. Unless noted, the call rests on the fitted dose curve.

Key:
[1] = Nuclear factor erythroid 2-related factor 2/antioxidant responsive element (Nrf2/ARE) small molecule agonists: qHTS cell viability counter screen in human keratinocytes (AID 1919968; active means well fitted curve in the direction sought with a large enough effect in the repeat runs; an effect the other way counts as inactive or inconclusive; further: nearly all actives have a fitted effect of over 55% in size)
Method in brief: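 Fluorescence read-out from CellTiter-Fluor after 1 h at 37 C. Wells held HaCaT-derived ARE-luciferase reporter cells (1,500/well) treated 23 h with DMSO-dissolved compounds. Run in the same wells as the luciferase agonist read.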

[2] = Nuclear factor erythroid 2-related factor 2/antioxidant responsive element (Nrf2/ARE) small molecule agonists: luciferase reporter gene qHTS assay in human keratinocytes (AID 1919969); further: nearly all actives have a fitted effect of over 35% in size
[3] = target: Gonadotropin-releasing hormone receptor (Homo sapiens) (UniProt P30968); test: Human gonadotropin-releasing hormone receptor (GnRHR) small molecule agonists, calcium flux assay in GnRHR-HEK293 cells (AID 1920063); further: nearly all actives have a fitted effect of over 35% in size
Chain of Gonadotropin-releasing hormone receptor (Homo sapiens) (P30968 whole entry, looked up): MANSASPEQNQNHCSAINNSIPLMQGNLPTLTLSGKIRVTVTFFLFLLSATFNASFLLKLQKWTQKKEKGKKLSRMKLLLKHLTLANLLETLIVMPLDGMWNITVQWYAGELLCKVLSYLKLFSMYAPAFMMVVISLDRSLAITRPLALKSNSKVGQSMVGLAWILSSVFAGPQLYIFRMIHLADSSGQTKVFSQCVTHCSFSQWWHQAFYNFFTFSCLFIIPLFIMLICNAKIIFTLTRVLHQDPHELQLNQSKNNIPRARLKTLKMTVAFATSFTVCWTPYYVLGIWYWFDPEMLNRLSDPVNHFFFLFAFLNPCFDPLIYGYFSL
Method in brief: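 Calcium-dye fluorescence, Ex/Em=480/540, recorded every 1 sec over 3 min after compound addition to GnRHR-HEK293 cells. Cells had been seeded 18 hours earlier and dye-loaded for 1 hour at 37 C. Fifteen concentrations, triplicates.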

[4] = target: KiSS-1 receptor (Homo sapiens) (UniProt Q969F8); test: Human kisspeptin (KISS1R) small molecule agonists, calcium flux assay in KISS1R-HEK293 cells (AID 1920064; active means well fitted curve in the direction sought with a large enough effect in the repeat runs; an effect the other way counts as inactive or inconclusive)
Chain of KiSS-1 receptor (Homo sapiens) (Q969F8 whole entry, looked up): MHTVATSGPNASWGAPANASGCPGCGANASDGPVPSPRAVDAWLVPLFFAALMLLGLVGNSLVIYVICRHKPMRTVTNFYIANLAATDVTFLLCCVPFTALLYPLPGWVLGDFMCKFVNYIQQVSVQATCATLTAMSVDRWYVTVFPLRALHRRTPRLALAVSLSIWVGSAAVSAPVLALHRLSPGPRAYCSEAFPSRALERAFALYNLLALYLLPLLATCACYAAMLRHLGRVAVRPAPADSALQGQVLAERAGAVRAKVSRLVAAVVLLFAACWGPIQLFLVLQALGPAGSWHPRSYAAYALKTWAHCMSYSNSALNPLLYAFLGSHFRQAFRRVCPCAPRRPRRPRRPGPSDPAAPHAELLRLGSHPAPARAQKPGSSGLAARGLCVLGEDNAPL
Method in brief: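 Calcium flux read-out: kinetic fluorescence at Ex/Em=480/540, 1 s intervals over 3 min, after pin-tool compound addition to dye-loaded KISS1R-HEK293 cells. Fifteen concentrations, triplicates.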

[5] = G protein-coupled receptor (GPCR) small molecule agonists, calcium flux assay: HEK293 wild type cell line counter screen (AID 1920065)
Method in brief: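 Agonist mode; 18 h seeding at 37 C, 1 h dye load at 37 C; compounds pinned from DMSO, ATP as positive control; kinetic fluorescence 480/540 nm, 3 min, 1 s reads; 15 concentrations, triplicate.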

[6] = p53 small molecule agonists, cell-based qHTS assay with human liver microsomes (AID 1963577)
Method in brief: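 Compounds act here after metabolic activation: human liver microsomes and NADPH, both at 0.5 mg/mL final, were co-added to p53RE-bla cells. Incubation ran 16 h at 37 C, followed by LiveBLAzer detection.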

[7] = p53 small molecule agonists, cell-based qHTS assay with human liver microsomes: qHTS cell viability counter screen (AID 1963579); further: nearly all actives have a fitted effect of over 45% in size
Method in brief: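 Cells carrying the p53 response-element beta-lactamase reporter are treated for 16 h at 37 C with test compounds in the presence of human liver microsomes and NADPH (both 0.5 mg/mL final); ATP-based CellTiter-Glo luminescence then reports viability.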

[8] = p53 small molecule agonists, cell-based qHTS assay with rat liver microsomes: qHTS cell viability counter screen (AID 1963580); further: nearly all actives have a fitted effect of over 45% in size
Method in brief: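 After the beta-lactamase ratio was read, CellTiter-Glo was added to the same wells and luminescence measured at 30 min; cells had been treated 16 h at 37 C with compounds, rat liver microsomes and NADPH (0.5 mg/mL final each).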

[9] = p53 small molecule agonists, cell-based qHTS assay: qHTS cell viability counter screen (AID 1963581); further: nearly all actives have a fitted effect of over 45% in size
Method in brief: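 Cytotoxicity read-out: ATP-based luminescence (CellTiter-Glo, 30 min RT) measured in the same wells as the p53 reporter assay, HCT-116 p53RE-bla cells, 16 h compound exposure at 37 C.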

[10] = p53 small molecule agonists, cell-based qHTS assay (AID 1963582; active means well fitted activation curve with a large enough effect in the signal ratio in the repeat runs, not every such curve was filed as active; the % refers to the signal ratio)
Method in brief: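 Fluorescence intensity read-out of a beta-lactamase reporter under a p53 response element. Cells were exposed to DMSO-dissolved compounds for 16 h at 37 C, then developed with FRET substrate for 2 h at RT.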

[11] = target: 5-hydroxytryptamine receptor 2A (Homo sapiens) (UniProt P28223); test: 5-hydroxytryptamine receptor 2A (HTR2A) small molecule agonists, cell-based qHTS assay (AID 1963587); further: nearly all actives have a fitted effect of over 30% in size
Chain of 5-hydroxytryptamine receptor 2A (Homo sapiens) (P28223 whole entry, looked up): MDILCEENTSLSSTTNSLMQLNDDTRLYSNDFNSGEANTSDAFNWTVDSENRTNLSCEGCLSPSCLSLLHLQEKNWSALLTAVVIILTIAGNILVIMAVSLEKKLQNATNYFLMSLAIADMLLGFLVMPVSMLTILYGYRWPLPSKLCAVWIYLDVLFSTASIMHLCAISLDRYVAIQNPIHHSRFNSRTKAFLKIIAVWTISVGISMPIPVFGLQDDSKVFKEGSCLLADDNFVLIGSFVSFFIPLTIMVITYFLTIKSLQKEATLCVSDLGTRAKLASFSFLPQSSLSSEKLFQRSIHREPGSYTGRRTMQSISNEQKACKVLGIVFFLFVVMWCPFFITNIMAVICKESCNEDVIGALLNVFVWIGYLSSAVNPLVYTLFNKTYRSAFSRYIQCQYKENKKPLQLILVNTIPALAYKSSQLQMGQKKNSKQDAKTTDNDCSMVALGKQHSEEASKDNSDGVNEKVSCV
Method in brief: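 CHO cells stably expressing human HTR2A, plated 18 h, loaded with calcium dye 1 h at 37 C. Agonist mode: compounds added and intracellular calcium fluorescence recorded kinetically for 2 min at 1 sec intervals.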

[12] = target: Muscarinic acetylcholine receptor M1 (Homo sapiens) (UniProt P11229); test: Cholinergic receptor muscarinic 1 (CHRM1) small molecule antagonists, cell-based qHTS assay (AID 1963588); further: nearly all actives have a fitted effect of over 40% in size
Chain of Muscarinic acetylcholine receptor M1 (Homo sapiens) (P11229 whole entry, looked up): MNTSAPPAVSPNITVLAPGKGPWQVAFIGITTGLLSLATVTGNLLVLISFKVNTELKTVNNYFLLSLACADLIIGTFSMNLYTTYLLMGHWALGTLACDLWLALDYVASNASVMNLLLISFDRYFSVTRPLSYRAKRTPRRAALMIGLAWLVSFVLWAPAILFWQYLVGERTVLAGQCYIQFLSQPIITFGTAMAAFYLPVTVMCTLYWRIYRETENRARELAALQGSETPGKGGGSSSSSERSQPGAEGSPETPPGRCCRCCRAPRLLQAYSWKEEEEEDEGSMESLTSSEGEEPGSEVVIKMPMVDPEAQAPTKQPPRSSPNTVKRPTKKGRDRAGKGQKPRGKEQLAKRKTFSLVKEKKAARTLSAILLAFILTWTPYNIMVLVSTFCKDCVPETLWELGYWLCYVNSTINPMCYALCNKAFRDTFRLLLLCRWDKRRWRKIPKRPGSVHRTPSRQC
Method in brief: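 Compounds were tested at 15 concentrations in three independent runs. Dye-loaded CHRM1-CHO cells were exposed 5 min at room temperature before stimulation by acetylcholine added at 50nM. Intracellular calcium was read kinetically on FDSS for 3 min.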

[13] = target: Muscarinic acetylcholine receptor M1 (Homo sapiens) (UniProt P11229); test: Cholinergic receptor muscarinic 1 (CHRM1) small molecule agonists, cell-based qHTS assay (AID 1963589); further: nearly all actives have a fitted effect of over 35% in size
Method in brief: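 Calcium flux read-out: kinetic fluorescence at 1 sec intervals after pin-tool compound addition to dye-loaded CHRM1-CHO cells (human M1). Agonist mode; 15 concentrations tested in triplicate independent runs.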

[14] = cAMP Responsive Elements (CRE) small molecule agonists, cell-based qHTS assay (AID 1963590)
Method in brief: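 Beta-lactamase reporter readout: LiveBLAzer B/G FRET substrate, 2 h at room temperature, added after 3 h compound treatment of CRE-bla HEK 293T cells at 37 C/5% CO2.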

[15] = cAMP Responsive Elements (CRE) small molecule antagonists, cell-based qHTS assay (AID 1963591; active means well fitted inhibition curve with a large enough effect in the signal ratio in the repeat runs, not every such curve was filed as active; the % refers to the signal ratio)
Method in brief: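 HEK293T CRE-bla; 18 h preincubation; compound pin-transfer; NKH477 0.25 uM final, 3 h, 37 C; LiveBLAzer FRET substrate 2 h RT.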

[16] = target: Beta-2 adrenergic receptor (Homo sapiens) (UniProt P07550); test: Adrenergic beta2 receptor (ADRB2) small molecule antagonists, cell-based qHTS assay (AID 1963592); further: series mostly up to about 92 µM; nearly all actives have a fitted effect of over 50% in size
Chain of Beta-2 adrenergic receptor (Homo sapiens) (P07550 whole entry, looked up): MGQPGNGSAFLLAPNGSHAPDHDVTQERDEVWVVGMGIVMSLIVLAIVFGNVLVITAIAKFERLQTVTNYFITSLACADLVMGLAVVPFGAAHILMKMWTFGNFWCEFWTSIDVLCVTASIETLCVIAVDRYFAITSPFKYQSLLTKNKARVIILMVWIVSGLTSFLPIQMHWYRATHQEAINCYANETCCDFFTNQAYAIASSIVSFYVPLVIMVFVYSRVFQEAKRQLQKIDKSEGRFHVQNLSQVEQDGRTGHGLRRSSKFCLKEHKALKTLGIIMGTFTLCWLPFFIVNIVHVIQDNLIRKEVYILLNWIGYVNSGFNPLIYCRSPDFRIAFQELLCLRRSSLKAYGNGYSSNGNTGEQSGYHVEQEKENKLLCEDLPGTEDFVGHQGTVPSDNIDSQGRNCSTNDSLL
Method in brief: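 Assay format: CHO-ADRB2 cells, 18-20hr seeding at 37C/5% CO2, then compound plus 1nM isoproterenol agonist mix for 0.5hr RT. Homogeneous time-resolved fluorescence cAMP detection after 1hr, expressed as 665/615 nm ratio.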

[17] = target: D(2) dopamine receptor (Homo sapiens) (UniProt P14416); test: Dopamine D2 receptor (DRD2) small molecule agonists, cell-based qHTS assay (AID 1963594); further: nearly all actives have a fitted effect of over 35% in size
Chain of D(2) dopamine receptor (Homo sapiens) (P14416 whole entry, looked up): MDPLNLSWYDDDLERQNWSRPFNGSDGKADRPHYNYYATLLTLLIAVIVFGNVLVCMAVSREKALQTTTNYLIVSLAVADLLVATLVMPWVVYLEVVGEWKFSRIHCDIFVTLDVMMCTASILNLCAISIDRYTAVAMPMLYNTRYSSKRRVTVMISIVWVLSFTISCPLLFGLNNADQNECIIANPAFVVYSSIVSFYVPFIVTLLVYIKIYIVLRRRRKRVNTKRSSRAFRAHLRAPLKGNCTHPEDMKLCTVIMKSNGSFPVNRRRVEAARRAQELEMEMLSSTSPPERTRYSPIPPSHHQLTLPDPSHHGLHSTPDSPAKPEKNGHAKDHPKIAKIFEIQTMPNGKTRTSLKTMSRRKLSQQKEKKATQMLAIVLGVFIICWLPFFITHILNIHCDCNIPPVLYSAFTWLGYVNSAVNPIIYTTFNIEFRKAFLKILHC
Method in brief: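 HEK293 cells stably expressing human DRD2, pre-treated with PDE inhibitor Ro20-1724 (0.1 mM final) and compound 10 min at room temperature, then stimulated with NKH477 (200nM […]) for 30 min. cAMP read by HTRF (665/620 nm).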

[18] = target: D(2) dopamine receptor (Homo sapiens) (UniProt P14416); test: Dopamine D2 receptor (DRD2) small molecule antagonists, cell-based qHTS assay (AID 1963595; active means well fitted inhibition curve with a large enough effect in the signal ratio in the repeat runs, with a control signal flat; the % refers to the signal ratio)
Method in brief: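 Stable D2 receptor HEK293 line, 24 h after seeding. Compound preincubated 10 min, then quinpirole (12 nM) with forskolin analogue NKH477 (200 nM), 30 min, room temperature. Detection by time-resolved FRET of cAMP.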

[19] = target: 5-hydroxytryptamine receptor 2A (Homo sapiens) (UniProt P28223); test: 5-hydroxytryptamine receptor 2A (HTR2A) small molecule antagonists, cell-based qHTS assay (AID 1963586); further: nearly all actives have a fitted effect of over 45% in size
Method in brief: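 CHO cells stably expressing human HTR2A were plated for 18 h at 37 C, then loaded with calcium dye for 1 h. Compounds were preincubated 5 min at room temperature before DOI (4 nM solution) was added. Kinetic fluorescence was read for 3 min.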

Measured: Potency

N#CCC(=O)NN
not listed: [19]
inactive: all other assays above

CC(C)Nc1nc(N)nc(Cl)n1
not listed: [10] | [15]
inactive: all other assays above

O=C(OCC(O)CO)c1ccccc1Nc1ccnc2c(C(F)(F)F)cccc12 (centres undefined)
not listed: [14] | [15] | [17]
inactive: all other assays above

CC(C)(C)NCC(O)COc1cccc2c1C[C@H](O)[C@H](O)C2 (some centres undefined)
not listed: [11] | [12] | [13] | [16] | [17] | [19]
inactive: all other assays above

COC(C)(C)CCCC(C)CC=O (centres undefined)
not listed: [14] | [15]
inactive: all other assays above

COc1ccc(-n2nc(C(F)F)cc2-c2ccc(S(C)=O)cc2)cc1 (centres undefined)
not listed: [10] | [14] | [15]
inactive: all other assays above

N#C[C@@H]1CC(F)(F)CN1C(=O)CNC1CC2CCC(C1)N2c1ncccn1 (some centres undefined)
not listed: [10] | [12]
inactive: all other assays above
